Assay results as given in PubChem BioAssay AID504734 (The Scripps Research Institute Molecular Screening Center, 2011).
About 730 (0.21%) of roughly 340,000 compounds were called active. The sample as a whole holds a higher share of actives than the screen did. Values without a mark were called inactive.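 Rule for the calls: active = inhibition above the mean over all tested compounds plus 3 SD (cut at about 21% in these data); inactive = the rest.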

These molecules were tested against Toll-like receptor 9 (Homo sapiens) + Myeloid differentiation primary response protein MyD88 (Homo sapiens) (UniProt Q9NR96+Q99836) (assay: disruptors of TLR9 binding to MyD88 – cell-based, CHO, BLA complementation, fluorescence, primary screen (AID 504734;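 note: 0% = DMSO only wells and 100% = clavulanate BLA inhibitor control wells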)). Settings: CHO BLA complementation TLR9-MyD88, CCF4 FRET ratio; at 4.98 µM; active compounds read high.
Sequence of Toll-like receptor 9 (Homo sapiens) + Myeloid differentiation primary response protein MyD88 (Homo sapiens) (Q99836 whole entry, looked up): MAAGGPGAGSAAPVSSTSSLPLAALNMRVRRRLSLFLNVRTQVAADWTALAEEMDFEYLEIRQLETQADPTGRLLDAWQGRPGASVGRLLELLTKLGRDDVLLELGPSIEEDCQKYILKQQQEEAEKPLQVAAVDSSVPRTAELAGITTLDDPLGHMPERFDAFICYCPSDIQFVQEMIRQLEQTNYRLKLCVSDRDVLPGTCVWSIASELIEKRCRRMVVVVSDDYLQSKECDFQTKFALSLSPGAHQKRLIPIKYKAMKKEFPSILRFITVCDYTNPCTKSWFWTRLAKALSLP
Sequence of Toll-like receptor 9 (Homo sapiens) + Myeloid differentiation primary response protein MyD88 (Homo sapiens) (Q9NR96 whole entry, looked up): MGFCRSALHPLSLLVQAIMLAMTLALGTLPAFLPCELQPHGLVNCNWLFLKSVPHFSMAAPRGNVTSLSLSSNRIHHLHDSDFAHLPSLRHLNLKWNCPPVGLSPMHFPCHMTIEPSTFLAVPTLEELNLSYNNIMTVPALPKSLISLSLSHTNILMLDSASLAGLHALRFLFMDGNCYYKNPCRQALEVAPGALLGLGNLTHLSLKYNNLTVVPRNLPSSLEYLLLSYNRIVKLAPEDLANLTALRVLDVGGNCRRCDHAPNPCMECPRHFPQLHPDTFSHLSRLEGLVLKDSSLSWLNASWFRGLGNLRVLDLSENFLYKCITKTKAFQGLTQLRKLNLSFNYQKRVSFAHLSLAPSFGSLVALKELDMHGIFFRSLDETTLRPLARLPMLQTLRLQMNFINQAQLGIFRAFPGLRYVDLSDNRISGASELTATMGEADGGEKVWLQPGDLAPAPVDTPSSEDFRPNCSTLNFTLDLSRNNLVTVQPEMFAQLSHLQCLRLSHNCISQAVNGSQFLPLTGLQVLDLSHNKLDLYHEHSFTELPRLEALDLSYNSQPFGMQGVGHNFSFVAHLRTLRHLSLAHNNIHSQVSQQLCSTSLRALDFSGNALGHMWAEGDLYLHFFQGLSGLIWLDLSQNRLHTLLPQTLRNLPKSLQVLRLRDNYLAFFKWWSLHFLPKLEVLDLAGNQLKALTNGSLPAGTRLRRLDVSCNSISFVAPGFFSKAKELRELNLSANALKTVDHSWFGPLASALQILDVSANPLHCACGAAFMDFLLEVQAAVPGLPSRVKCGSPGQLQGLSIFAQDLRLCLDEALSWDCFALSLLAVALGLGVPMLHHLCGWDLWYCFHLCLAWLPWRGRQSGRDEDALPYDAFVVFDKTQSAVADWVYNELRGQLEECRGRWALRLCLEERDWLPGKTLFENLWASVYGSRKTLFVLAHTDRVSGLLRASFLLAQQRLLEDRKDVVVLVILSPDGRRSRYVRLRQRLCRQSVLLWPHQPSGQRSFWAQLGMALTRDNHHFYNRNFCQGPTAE
Molecule `COC(=O)N(C)C[C@@H]1OCc2cnnn2CCCC(=O)N([C@@H](C)CO)C[C@@H]1C` has an inhibition of -7.29%. `Cc1cc2cc3n(c2nn1)N=C(Cl)CC3` showed an inhibition of -2.59%. For `O=C(Nc1ccc(F)cc1)c1ccc(S(=O)(=O)NCc2cccnc2)cc1`, the inhibition was -9.53%. With `CNC(=S)NNC(=O)c1sccc1OCc1ccccc1` the inhibition was -6.12%. `NC(=O)C1(Nc2ccccc2Cl)CCCC1` showed an inhibition of -10.1%. For `COc1ccc(S(=O)(=O)N2CCN(CC(=O)N3CCNC3=O)CC2)cc1OC`, the inhibition was 7.47%. For `COc1ccc(OC)c(N=Cc2c(O)[nH]c3ccccc23)c1`, the inhibition was 41.1% (active). `COc1ccccc1/C=C/C(=O)OCC(=O)NC1CCCCCC1` was tested, and the inhibition was 22.6% (active). Work on `O=C(CSc1ncn[nH]1)Nc1nc2c(F)c(F)c(F)cc2s1` yielded an inhibition of -0.11%. `CCOc1cccc(=O)c2c(C)n(CC3CCCO3)c(C)c12` (stereo unspecified) was tested, and the inhibition was 1.31%. `CCCCCCn1c(=O)n2n(c1=O)C[C@]1(OC(=O)NCc3ccc(OC)c(OC)c3)CN(S(=O)(=O)c3ccc(C)cc3)C[C@]1(O)C2` showed an inhibition of -2.87%. `CC1(C)CC(=O)C(C2c3ccccc3S(=O)(=O)c3ccccc32)C(=O)C1` was tested, and the inhibition was 22.1% (active). Work on `COc1ccc(CN2C(=O)C(CC(=O)NCCN3CCOCC3)CC(C(=O)N(C(C)C)C(C)C)=C2C)cc1` (stereo unspecified) yielded an inhibition of -13.7%. Molecule `Cc1ccc(CS(=O)(=O)c2ncc(Cl)c(C(=O)Nc3nnc(C)s3)n2)cc1` has an inhibition of 12.2%. `COc1ccc(NC(=O)CN2C(=O)NC(C)(c3ccccc3)C2=O)cn1` (stereo unspecified) showed an inhibition of 4.63%. For `C#CCN(C[C@H]1[C@H](OC(=O)NC2CCCC2)[C@H](OC(=O)NC2CCCC2)C[C@H]2C(=O)N(c3ccccc3)C(=O)[C@@H]12)S(=O)(=O)c1ccc(C)cc1`, the inhibition was -5.56%. Molecule `CC1CCCC(C)N1C(=O)COC(=O)c1ccccc1C(=O)c1ccccc1` (stereo unspecified) has an inhibition of -3.35%. `CCn1c(SCC(=O)N2CCCC2=O)nc2ccccc21` was tested, and the inhibition was -8.17%. `COc1ccc([C@H]2N[C@]3(CCCN(CC4CCCCC4)C3=O)[C@H]3C(=O)N(C)C(=O)[C@@H]23)cc1` was tested, and the inhibition was 1.4%. `CCC1NC(=O)c2cccnc2-n2c1nc1ccc(C)cc1c2=O` (stereo unspecified) showed an inhibition of 8.64%. For `CCN(CC)CCCC(C)n1c2nc(=O)[nH]c(=O)c-2nc2cc(Cl)ccc21` (stereo unspecified), the inhibition was 22.6% (active). `COc1ccc(C2CC(c3cccs3)=NN2c2nc(C)c(C(C)=O)s2)cc1OC` (stereo unspecified) showed an inhibition of -3.47%. `O=[N+]([O-])c1ccc(N=NNc2ccc([N+](=O)[O-])cc2)cc1` was tested, and the inhibition was -10.5%. `COc1ccc(N)cc1NC(=O)CN1CCOCC1` was tested, and the inhibition was 3.79%. For `Cc1cccc(COc2ccccc2/C=N/Nc2ccc([N+](=O)[O-])cc2)c1`, the inhibition was 21.7% (active). `Nc1ccccc1-c1nc2ccncc2[nH]1` was tested, and the inhibition was 5.69%. In the case of `O=c1[nH]c2ccccc2n1C1CCN(CCOc2ccccc2)CC1`, the inhibition is reported as -9.37%. For `O=C(C[C@H]1C[C@H]2c3cc(NS(=O)(=O)c4ccc(F)cc4)ccc3O[C@H]2[C@H](CO)O1)NCc1cc(F)ccc1F`, the inhibition was -5.81%. `CC1(C)CC(=O)NC=C(c2ccccc2)C1` gave an inhibition of -4.24%. `O=C(CCN1CCN(C/C=C/c2ccccc2)CC1)Nc1ccccc1Cl` gave an inhibition of 2.63%. `C#Cc1cc(N2CCN(C(=O)c3ccoc3)CC2)n2nc(-c3cccc(Cl)c3)cc2n1` showed an inhibition of 5.91%. In the case of `COc1ccccc1-c1n[nH]nc1C1=CC(=O)CC(C)(C)C1`, the inhibition is reported as 9.73%. Work on `COc1ccc(NS(=O)(=O)c2ccc(NC(=S)NC(=O)/C=C/c3ccc(C)cc3)cc2)nn1` yielded an inhibition of 4.17%. Work on `NS(=O)(=O)c1ccc(CNC(=O)c2cc(S(=O)(=O)N3CCOCC3)ccc2N2CCCC2)cc1` yielded an inhibition of -5.7%. With `C[C@H](O)[C@@H]1C(=O)N2CCc3c([nH]c4ccccc34)[C@@H]2C[C@@H]1N(C)C(=O)Nc1ccc(F)cc1` the inhibition was -0.01%. `Cc1ccc(C(=O)NC(C)C(c2cccs2)N2CCOCC2)cc1C` (stereo unspecified) showed an inhibition of -1.7%. `Cc1sc2ncnc(SCC(=O)NC3CCS(=O)(=O)C3)c2c1C` (stereo unspecified) showed an inhibition of -4.28%. Work on `CC(C)CCOc1ccc(C(=O)Nc2cc(S(=O)(=O)N3CCOCC3)ccc2N2CCOCC2)cc1` yielded an inhibition of 3.89%. In the case of `CC1(C)CC(=O)C(CC(=O)N2CCC(Cc3ccccc3)CC2)C(=O)C1`, the inhibition is reported as -5.62%. `COc1ccc(NC(=O)CSc2nnnn2-c2cccc(OC)c2)cc1` showed an inhibition of 13.5%. In the case of `S=C(Nc1ccccc1)Nc1ccc2ccccc2c1`, the inhibition is reported as -11.2%. `CN1OC[C@@H]2CN(S(=O)(=O)c3cccc(C(F)(F)F)c3)[C@H](c3ccc(-c4cc5ccccc5o4)cc3)C[C@@H]21` was tested, and the inhibition was -0.31%. Work on `NC(=O)CSc1nnc(-c2cccc(S(=O)(=O)N3CCOCC3)c2)o1` yielded an inhibition of 10.4%. In the case of `CSc1nnc(NC(=O)c2nc(S(=O)(=O)Cc3ccc(C)cc3)ncc2Cl)s1`, the inhibition is reported as 4.24%. `O=C1C(Cl)=C(Oc2ccccc2)C(=O)c2ccccc21` was tested, and the inhibition was 56.9% (active). `Cc1cccc(CS(=O)(=O)c2ncc(Cl)c(C(=O)Nc3ccc(F)cc3)n2)c1` was tested, and the inhibition was 35.3% (active). For `Fc1ccc(N2N=C(c3cccs3)CC2c2ccco2)c(F)c1` (stereo unspecified), the inhibition was 1.6%. For `COc1ccc(-c2cnc(SCCNC(=O)c3ccc4c(c3)OCO4)[nH]2)cc1`, the inhibition was -7.86%. Molecule `Nc1cc(=O)c2[nH]cnc2[nH]1` has an inhibition of 2.53%. `CCN1CCN(CCNC(=O)c2ccc3c(c2)NC(=O)/C(=C\c2cccc(Cl)c2)S3)CC1` showed an inhibition of 13.2%. For `Nc1cccc2c1C(=O)N(Cc1nnc(-c3ccccc3Br)o1)C2=O`, the inhibition was 21.2% (active). `COc1ccc(C2CC(c3ccc(C)cc3)Nc3ncnn32)cc1` (stereo unspecified) gave an inhibition of 1.5%. Molecule `COc1ccccc1C(=O)NC(=S)Nc1ccc(N2CCOCC2)cc1` has an inhibition of -9.36%. For `O=[N+]([O-])c1ccc(N/N=C/c2ccccc2)cc1`, the inhibition was 21.1% (active). In the case of `O=C1CCC(=O)N1CCC(=O)N(C(=O)NC1CCCCC1)C1CCCCC1`, the inhibition is reported as 4%. Molecule `O=C(CSc1ccc(Cl)cc1)NC1CC1` has an inhibition of -15.8%. With `OCCNc1nc(Nc2ccc(Cl)c(Cl)c2)nc2ccccc12` the inhibition was -0.91%. For `O=C(Nc1cccc2ccccc12)NC1CC1`, the inhibition was 2.15%. For `Cc1nc2ccccc2nc1CC(O)(c1ccccc1)c1ccccc1`, the inhibition was 2.03%. `CCN(C(=O)Nc1cccc2ccccc12)c1ccccc1` was tested, and the inhibition was -15.1%. `O=C(COC(=O)c1c2c(nc3ccccc13)CCCC2)c1ccc(Br)s1` gave an inhibition of -5.16%. In the case of `O=[N+]([O-])c1c(NCCO)cc(Sc2nc3ccccc3s2)c2nonc12`, the inhibition is reported as 43.3% (active). In the case of `C[C@H]1CN([C@@H](C)CO)C(=O)CCCn2cc(nn2)CO[C@@H]1CN(C)S(=O)(=O)c1cccs1`, the inhibition is reported as -3.23%. Work on `CCOC(=O)c1c(NC(=O)COC(=O)c2ccc(S(=O)(=O)C(F)F)cc2)sc(C(=O)N(C)C)c1C` yielded an inhibition of -11.2%. For `CC(=O)N(C1=C(Cl)C(=O)c2ccccc2C1=O)c1ccc(C(=O)O)cc1`, the inhibition was -8.51%. `COc1ccc(CCNC(=O)CN(c2ccccc2)S(=O)(=O)c2ccccc2)cc1` showed an inhibition of 0.66%. `O=C(COC(=O)/C=C/c1ccc(Cl)cc1)NC1CCS(=O)(=O)C1` (stereo unspecified) showed an inhibition of -13.5%. `CSc1ncccc1C(=O)N1CCCC(Nc2ccc(F)c(F)c2)C1` (stereo unspecified) was tested, and the inhibition was -7.83%. For `CNC(=S)N/N=C/c1ccc(OCc2ccccc2)c(Br)c1`, the inhibition was 29.9% (active). For `Brc1ccc(C2=CC(c3ccco3)n3ncnc3N2)cc1` (stereo unspecified), the inhibition was 30.4% (active). With `Cc1cc(Cl)ccc1C(=O)C1CCCN(C(=O)c2ccc3c(c2)OCO3)C1` (stereo unspecified) the inhibition was -4.99%. Molecule `C[C@H]1Cn2cnc(C(=O)N[C@H](C)c3ccccc3)c2C(=O)N1` has an inhibition of -9.33%. `O=C(NCCCNCc1ccccc1)c1ccc(/C=N/O)nc1` showed an inhibition of -3.77%. With `N#CCCN(C(=O)Nc1ccc(Cl)c(Cl)c1)C1CCCCC1` the inhibition was 8.97%. For `CCN(Cc1ccncc1)C(=S)Nc1ccccc1C`, the inhibition was 3.02%. `NC(=S)NN=Cc1ccc(OC(=O)COc2cc(Cl)c(Cl)cc2Cl)cn1` was tested, and the inhibition was 12.2%. In the case of `COc1cc(C(=O)N2C(=O)c3cccc(N)c3C2=O)cc(OC)c1OC`, the inhibition is reported as 20.9% (active). For `Nc1c(C(=O)c2cccs2)sc2nsc(SCCN3CCCCC3)c12`, the inhibition was 31.4% (active). `CCCCCCN1C[C@H](O)[C@@H](n2cc(C3CC3)nn2)C[C@@H]1c1ccc(Cl)cc1` showed an inhibition of 2.49%. `COc1cccc2sc3cc(NCC[C@@H]4CCCN4C)ccc3c(=O)c12` was tested, and the inhibition was 0.85%. In the case of `Cc1nnc(SC(C)C(=O)c2c[nH]c3ccccc23)n1C1CC1` (stereo unspecified), the inhibition is reported as -9.37%. `CCOC(=O)N1CCN(Cc2nnc(-c3ccccc3Cl)o2)CC1` gave an inhibition of 7.73%. `CN(C)C(CNC(=O)c1cc(Br)c(Br)s1)c1ccco1` (stereo unspecified) showed an inhibition of 6.8%. Molecule `CCOc1cc(/C=N/NC(=O)c2c(C)nc3ccc(Cl)cn23)ccc1O` has an inhibition of -2.46%. `COc1cccc(C(=O)OCc2cc(=O)oc3c(C)c(C)ccc23)c1OC` gave an inhibition of -5.33%. In the case of `Cc1cccc2cc3c(N)c(C(=O)N4CCCc5ccccc54)sc3nc12`, the inhibition is reported as 32.5% (active). In the case of `CC(C)N=C1CCCC1C(=S)SSC(=S)C1CCCC1=NC(C)C` (stereo unspecified), the inhibition is reported as 6.42%. `O=C1NC(Cc2ccccc2)c2nc3ccc(Br)cc3c(=O)n2-c2cc3ccccc3cc21` (stereo unspecified) showed an inhibition of 4.34%. In the case of `COc1cc(C(=O)OCCCN2CCOCC2)cc(OC)c1OC`, the inhibition is reported as 1.8%. With `C[C@@H]1CN([C@@H](C)CO)C(=O)c2cc(Br)cnc2O[C@@H]1CN(C)C(=O)C1CCCCC1` the inhibition was 4.79%. `COC(=O)Cc1cc(=O)oc2c(C)c(O)ccc12` was tested, and the inhibition was 21.6% (active).
